# Experimental data reported in PubChem BioAssay (NCATS).
# Records with an inconclusive call do not appear. A call without a number means that no potency is given here. A number with no mark means an inactive call. The source made the active and inactive calls. Calls follow the shape of the dose curve; as a rule, active = well fitted inhibition curve with a large enough effect in the repeat runs; inconclusive = weak or mixed curves; inactive = no such curve, though single readings can be large or run the other way.
# Target: Cytochrome P450 2C9 (Homo sapiens) (UniProt P11712)
# Sequence (P11712 whole entry, looked up): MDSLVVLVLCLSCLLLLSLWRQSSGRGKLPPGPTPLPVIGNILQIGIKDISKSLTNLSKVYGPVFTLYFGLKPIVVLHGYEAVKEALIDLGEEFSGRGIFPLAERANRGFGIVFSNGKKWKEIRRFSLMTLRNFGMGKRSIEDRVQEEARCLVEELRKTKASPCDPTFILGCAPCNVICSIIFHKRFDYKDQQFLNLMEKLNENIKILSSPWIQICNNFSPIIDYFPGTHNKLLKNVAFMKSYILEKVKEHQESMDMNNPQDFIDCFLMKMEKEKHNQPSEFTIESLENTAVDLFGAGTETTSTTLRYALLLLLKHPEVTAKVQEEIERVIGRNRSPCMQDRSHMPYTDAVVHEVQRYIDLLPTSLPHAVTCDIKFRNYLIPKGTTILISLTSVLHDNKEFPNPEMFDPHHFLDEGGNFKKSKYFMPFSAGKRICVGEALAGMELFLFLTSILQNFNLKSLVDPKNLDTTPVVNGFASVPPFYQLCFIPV
# Test: Cytochrome P450 family 2 subfamily C member 9 (CYP2C9) small molecule antagonists: luciferase biochemical (cell-free) qHTS assay (AID 1645842); also: nearly all actives have a fitted effect of over 55% in size
# Settings: P450-Glo CYP2C9 enzyme assay, luciferin luminescence; series mostly up to 57.4 µM
# How it was run: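 P450-Glo CYP2C9 system: proluciferin substrate with enzyme in mix containing 0.4% BSA, 10 min at room temperature, then NADPH regeneration solution added and incubated 1 h at 37C. Detection reagent stopped reaction; luminescence read after 20 min as RLU.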
# Potency is read from the fitted curve at half-maximal effect.
SMILES,Potency,"activity change, negative = inhibition"
CON(C)C(=O)N1N=C(c2cc(F)ccc2F)S[C@@]1(CCCN)c1ccccc1,3.01 µM (active),
COc1ccc2cc(OCC3(C(=O)O)CN(C(=O)c4ccc(F)cc4)C3)ccc2c1,16.9 µM (active),
O=C1N(CC2CCCCN2)CCN1c1ccccc1 (configuration not stated),inactive,
Cc1onc(-c2ccccc2)c1C(=O)N[C@@H]1C(=O)N2[C@@H]1SC(C)(C)[C@@H]2C(=O)O,inactive,
COc1cccc(-n2nc(C(=O)O)cc2-c2ccc(C3CCCCC3)c(Cl)c2)c1,inactive,
CC(=O)N1CCN(NC(=O)c2ccc(F)cc2)CC1,inactive,
CC(C)N(C[C@H]1O[C@@H](n2cnc3c(N)ncnc32)[C@H](O)[C@@H]1O)C1CC(CCc2nc3ccc(C(C)(C)C)cc3[nH]2)C1 (some centres not stated),inactive,
CC1(C)OC(=O)C(OCC2CC2)=C1c1ccc(S(C)(=O)=O)cc1,13.5 µM (active),
CCn1c2ccccc2c2cc(CNC)ccc21,inactive,
FC(F)(F)c1cc(C(F)(F)F)c2ccc3nc(-c4nnco4)cn3c2n1,inactive,
N[C@@H](CC(=O)N1CCn2c(nnc2C(F)(F)F)C1)Cc1[nH]nc2c(F)c(F)ccc12,inactive,
O=c1ccn([C@@H]2O[C@H](CO)[C@@H](O)[C@H]2O)c(=O)[nH]1,inactive,
COc1ccc([C@@H]2N[C@H](C(=O)O)Cc3c2[nH]c2ccccc32)cc1CN1CCN(c2ccccc2F)CC1,inactive,
Cc1ccc(C(=O)Nc2ccc(Oc3cc4cnn(C)c4cc3-c3cn[nH]c3)c(F)c2)c(=O)n1-c1ccc(F)cc1,2.68 µM (active),
CC1(C)CCC(C)(C)c2cc([C@@H](O)C(=O)Nc3ccc(C(=O)O)cc3F)ccc21,13.5 µM (active),
CC(C)Nc1cc(-c2c[nH]c(C(=O)N[C@H](CO)c3cccc(Cl)c3)c2)c(Cl)cn1,4.77 µM (active),
O=C(c1ccc(F)cc1)C1CCN(CCn2c(=O)nc3n(c2=O)CCCC3)CC1,inactive,
COCCCNCC1COc2ccccc2O1 (configuration not stated),inactive,
Cc1cc(Nc2ncc(Cl)c(Nc3ccccc3S(=O)(=O)C(C)C)n2)c(OC(C)C)cc1C1CCNCC1,3.38 µM (active),

SMILES,Potency,"activity change, negative = inhibition"
O=C(NCC(=O)N1CC[C@H](NC2CCC(O)(c3ccc(-c4ncccn4)cn3)CC2)C1)c1cccc(C(F)(F)F)c1 (some centres not stated),inactive,
Cc1[nH]cnc1C1CCN(c2nc3cccc4c3n2CCC4=O)CC1,9.52 µM (active),
CC(=O)c1cnc2ccc(-c3cc(Cl)c(O)c(Cl)c3)nc2c1NC1CCC(CN(C)C)CC1 (configuration not stated),inactive,
O=C(CCCCc1ccc2ccccc2c1)C(F)(F)F,9.52 µM (active),
CC(C)(C)NCc1cc(Nc2ccnc3cc(Cl)ccc23)c2c(c1O)CCCC2,,-23.1% [at 11.5 µM]
CC[C@H]1OC(=O)C[C@@H](O)[C@H](C)[C@@H](O[C@@H]2O[C@H](C)[C@@H](O)[C@H](N(C)C)[C@H]2O)[C@@H](CCN2C[C@H](C)C[C@H](C)C2)C[C@@H](C)C(=O)/C=C/C(C)=C/[C@@H]1CO[C@@H]1O[C@H](C)[C@@H](O)[C@@H](OC)[C@H]1OC,inactive,
CN1CCC(c2c[nH]c3ccc(NC(=O)c4ccc(F)cc4)cc23)CC1,inactive,
Cc1cc(C)cc(NC(=O)Cc2ccc(OC(C)(C)C(=O)O)cc2)c1,inactive,
CNC(=O)c1ccc(Nc2ncc(C(F)(F)F)c(NCc3nccnc3N(C)S(C)(=O)=O)n2)cc1,3.79 µM (active),
CN(C)C/C=C/C(=O)Nc1ccc(C(=O)Nc2cccc(Nc3ncc(Cl)c(-c4c[nH]c5ccccc45)n3)c2)cc1,7.56 µM (active),
C=C1CC[C@@H]2[C@](C)(CO)[C@H](O)CC[C@@]2(C)[C@@H]1C/C=C1/C(=O)OC[C@H]1O,inactive,
COc1ccc(C)c2sc(NC(=O)c3ccncc3)nc12,0.849 µM (active),
CCC(=O)NS(=O)(=O)c1ccc(-c2c(-c3ccccc3)noc2C)cc1,6.74 µM (active),
CCc1c(CC(N)=O)c2cc(OCCCP(=O)(O)O)ccc2n1Cc1ccccc1,inactive,
COC(=O)[C@H](CC1C=NC=N1)NCC12CC3CC(CC(C3)C1)C2 (some centres not stated),inactive,
Cc1cc(C)c(S(=O)(=O)N(Cc2ccc(-c3cccc(S(C)(=O)=O)c3)cc2)Cc2ccc(C(F)(F)F)o2)c(C)c1,0.268 µM (active),
C[C@@H](Nc1cc(NS(=O)(=O)N2CCC2)nc(SCc2cccc(F)c2F)n1)[C@@H](O)CO,inactive,
O=C(O)c1n[nH]c2c1C[C@H]1C[C@@H]21,inactive,
